Values joined by “and” are separate entries in the source; they are usually repeats but may differ in a detail not shown here. Identical values can stand only once. The panel holds about 83,000 compounds, 20% with a hit somewhere; the sample as a whole holds those more often.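 Single-dose data. Exposure time 48 hours. Values below 10 considered active.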 Active and inactive are the calls of the source.

This assay relates to MDA-MB-468 breast. As to the kind of experiment: NCI-60 one-dose screen, 48 h (100 = growth as untreated, 0 = no growth, -100 = all killed). Conditions: 10 µM unless noted.
As for `CC(C)=CCc1cc2c(cc1O)C1=C(C(=O)C3=C(NCCS3(=O)=O)C1=O)C(C=C(C)C)O2` (stereo not given), the growth was -20.7% (active). Under `COc1c(CCC[P+](c2ccccc2)(c2ccccc2)c2ccccc2)cc2c(c1OC)OCO2` stands -28% (active); under `O=c1[nH]nc(-c2ccccc2)c2sc(NC(=S)Nc3ccc(Cl)cc3)nc12`, 95.6% (inactive). Under `c1cc2ccc3cc2cc1CNCCOCCNCc1ccc2ccc(cc2c1)CNCCOCCNC3` stands -68% (active).

Turning to `COc1cc(C2CC(c3cc(Cl)c(C)cc3O)=NN2c2ccc(S(N)(=O)=O)cc2)cc(OC)c1OC` (stereo not given), the growth was 22.7% (inactive). Under `Cc1cc(C(=O)c2ccccc2)cc(C)c1O` stands 111% (inactive).

`COc1ccc2c(c1)/C(=C1\S/C(=N/c3nnc(C)s3)NC1=O)C(=O)N2Cc1ccc(Cl)cc1`: the growth is 50.9% (inactive). Under `Cn1c(=O)c2c(nc(NC3=NS(=O)(=O)c4ccccc43)n2Cc2ccccc2)n(C)c1=O` stands 103% (inactive); under `COc1ccc(C2=NN(C(=O)c3cc(-c4ccc(C)cc4)nc4ccccc34)C(c3cc(-c4ccccc4)nn3-c3ccccc3)C2)cc1` (stereo not given), 98.1% (inactive); under `COc1ccc(-n2c(=S)sc3c(Cl)nc(C)nc32)c(OC)c1`, -19.6% (active).

`O=C(Nc1nc(-c2ccccc2Cl)cs1)c1cc(-c2ccc(Cl)cc2)nc2ccc(Cl)cc12`: the growth was 89.4% (inactive). Under `CNC(=O)c1cc(Oc2ccc3nc(Nc4cc(Cl)cc(Cl)c4)ccc3c2)ccn1` stands 54.1% (inactive); under `C=C1C(=O)O[C@H]2[C@H]1CC/C(COC(=O)c1cccnc1N)=C\CC[C@@]1(C)O[C@@H]21`, 14.8% (inactive). As for `COc1ccc(/C(=C\c2ccc3c(c2)OCO3)C(=O)Nc2nc3ccc(F)cc3s2)cc1OC`, the figure is 115% (inactive); as for `CCOC(=O)c1c(C)c2c(n1Cc1ccccc1)CSc1cc(C#N)c(=O)[nH]c1-2`, 80.3% [100 µM] (inactive); as for `COc1cc2nccc(Oc3ccc(NC(=O)C4(C(=O)Nc5c(F)cc(F)cc5F)CC4)cc3)c2cc1Oc1ccc(N)cn1`, 33.3% (inactive). As for `COC(=O)[C@]12CC[C@@H](C(C)=O)[C@@H]1[C@H]1CC[C@@H]3[C@@]4(C)C/C(=C/c5cccnc5)C(=O)C(C)(C)[C@@H]4CC[C@@]3(C)[C@]1(C)CC2`, the figure is 55.7% (inactive). Turning to `CNc1ccc(Cl)cc1S(=O)(=O)c1ccccc1[N+](=O)[O-]`, the growth was 72.7% (inactive).

With `CCCCCCOc1ccc(/C=N/Nc2cc(C)nc3ccc(Br)cc23)cc1`, the growth is -78.6% (active).

As for `COC(=O)[C@]12CC[C@@H](C)[C@H](C)[C@@H]1C1=CC[C@@H]3[C@@]4(C)C(C=O)=C[C@@](C)(COC(=O)c5ccco5)C4=CC[C@@]3(C)[C@]1(C)CC2`, the growth is 5.01% (active). As for `C=C[C@@H]1C[C@H](O)Cc2ccccc2N1`, the figure is 123% (inactive). As for `CCCCC(CCc1ccccn1)C(=O)c1ccccc1` (stereo not given), the figure is 109% (inactive); as for `NC(=S)NN=C1CCC(C2CCCCC2)CC1` (stereo not given), 50.9% (inactive) and 46.9% (inactive); as for `N#CSCC1CC(O)(c2ccccc2)C(c2ccccc2)C(c2ccc(F)cc2)O1` (stereo not given), -13.4% (active). On to `CCOC(=O)CC1CSC(N/N=C/c2ccc(O)cc2)=N1` (stereo not given), for which the growth is 108% (inactive).

As to `COc1ccc(C2CC(c3cccc(OC)c3)=NN2C(=O)c2cc(OC)c(OC)c(OC)c2)cc1` (stereo not given), the growth is 29.2% (inactive). Under `COc1ccc2c(c1)O/C(=C/c1ccc(OCC(=O)Nc3ccc(S(N)(=O)=O)cc3)cc1)C2=O` stands 86.3% (inactive); under `COc1ccc(-c2nc(N)n(C(=S)Nc3ccccc3)n2)cc1`, 102% (inactive). As for `N=C(N)c1ccc(-c2ccc(-c3ccccc3)o2)o1`, the figure is 14.3% (inactive); as for `O=C1Nc2ccc(Br)cc2C1=N/C=c1\[nH]c(=O)/c(=C/c2ccc(Cl)cc2)s1`, 86.6% (inactive); as for `Cc1cccc(-c2nnc(SCC(=O)Nc3ncc(Cc4ccccc4)s3)n2N2C(=O)CSC2=S)c1`, 62.1% (inactive).

On to `CCC(CC)(N(CC(=O)O)CC(=O)O)C(CC)(CC)N(CC(=O)O)CC(=O)O`, for which the growth was 127% (inactive). Under `COc1ccc2nc3ccccc3c(NCc3ccccc3)c2c1` stands -9.89% (active); under `COc1ccc(/C=C(\C#N)n2nc3cccc(F)c3n2)cc1`, 100% (inactive). Turning to `CC(C)(C)n1cc(-c2ccnc(NCCCNS(=O)(=O)c3ccc(C(F)(F)F)cc3)c2)c(-c2cccc(F)c2)n1`, the growth is 98.6% (inactive). Under `CC(C)Sc1nc(NNC(N)=S)c(C#N)c(-c2ccc(F)cc2)n1` stands 98.4% (inactive). Under `CN(C)CCN=c1nc2c(c(N)n1-c1ccccc1)c(=S)n(-c1ccccc1)c(=S)n2-c1ccccc1` stands -34.6% (active); under `CCn1c(Cc2ccccc2Nc2c(Cl)cccc2Cl)nnc1SCC(=O)Nc1ccccc1C(F)(F)F`, 69.9% (inactive); under `O=C1/C(=C/c2ccccc2)CN(C(=O)CCN2CCC(=NO)CC2)C/C1=C\c1ccccc1`, -22.7% (active). Take `O=C(OCc1ncc(-c2ccc(C(F)(F)F)cc2)c(NC2CCCCCC2)n1)c1c(F)c(F)c(F)c(F)c1F`: the growth was 16.9% (inactive).
